Records with an inconclusive call do not appear. A number with no mark means an inactive call. Active and inactive are the calls of the source. Calls follow the shape of the dose curve; as a rule, active = well fitted cell-killing curve with a large enough effect; inconclusive = small, poorly fitted or top-dose-only effect, or effect the other way; inactive = no such curve, though single readings can be large or run the other way. Starred links: 1 amine or outer side, 2 acyl side, 3 side chain; linkers in the order of their positions; H or OH if unused. Positions of bridges follow the written chain, without caps; N, C: chain ends. Non-standard residues stand in square brackets, D forms with d. Residues, ends and D or L forms follow the SMILES beside them. Chains are numbered I, II in the order given. *: point of attachment. Actinocin(9to1) = Cc1c2oc3c(C)ccc(C(=O)[*:1])c3nc-2c(C(=O)[*:2])c(N)c1=O; NMeV = CN[CH](C(=O)O)C(C)C; Nva = CCC[C@H](N)C(=O)O; Cbz = O=C(OCc1ccccc1)*; Sar = CNCC(=O)O
Potency is read from the fitted curve at half-maximal effect.

This assay is described as follows: Quantitative High-Throughput drug screen in 47 multiple myeloma cell lines against the NCATS MIPE library collection: XG6_PLB cell viability assay (AID 1919865). Also: nearly all actives have a fitted effect of over 40% in size. The note with it: XG6 myeloma viability, CellTiter-Glo ATP luminescence, 48 h; series mostly up to 45.8 µM; viability (% of control): at the top concentration. From the text:
PI: Beverly A. Mock Ph.D.
Laboratory of Cancer Biology and Genetics,
Center for Cancer Research, National Cancer Institute,
National Institute of Health, Bethesda, Maryland
Drug resistance and disease progression are common in multiple myeloma (MM) patients, underscoring the need for new therapeutic combinations. […] We hypothesized that effective combinations would reduce MYC expression and enhance p16 activity. […] These preclinical data identify potentially useful drug combinations for evaluation in drug-resistant MM and reveal potential mechanisms of combined drug sensitivity.
Described herein is the primary MIPE qHTS used to cherrypick compounds. Validated compounds were then further tested for potential synergistic activiy.
[1] Peat TJ, Gaikwad SM, Dubois W, Gyabaah-Kessie N, Zhang S, Gorjifard S, Phyo Z, Andres M, Hughitt VK, Simpson RM, Miller MA, Girvin AT, Taylor A, Williams D, D'Antonio N, Zhang Y, Rajagopalan A, Flietner E, Wilson K, Zhang X, Shinn P, Klumpp-Thomas C, McKnight C, Itkin Z, Chen L, Kazandijian D, Zhang J, Michalowski AM, Simmons JK, Keats J, Thomas CJ, Mock BA. Drug combinations identified by high-throughput screening promote cell cycle transition and upregulate Smad pathways in myeloma. Cancer Lett. 2023 Aug 1;568:216284. doi: 10.1016/j.canlet.2023.216284. Epub 2023 Jun 24. PMID: 37356470; PMCID: PMC10408729.
SEQUENCE No. (e.g., 1, 2, 3, etc.); […] (e.g., Cells, Incubation, Reagent, etc.); VALUE and DESCRIPTION.
1; Cells; 5 uL; white, solid bottom 1536-well Greiner assay plate.
2; Compounds; 23 nL; Kalypsis pin tool (Wako USA) equipped with a 1536-well pin head to transfer to the assay plates.
3; Incubation; 48 hours; 37C incubation.
4; Reagent;5uL; CellTiter Glo (Promega).
5; Detector; 425V; Luminescence; Viewlux PerkinElmer.
NOTES (numbers refer to Sequence numbers above)
1. The cell-based screening methods employed in this study were like those previously published. Briefly, the corresponding myeloma cell lines were screened in 1,536-well plates with 500 cells, 5-uL per well for inhibition of cell viability (assessed by measuring ATP levels with CellTiterGlo).
2. NCATS MIPE 4.0 library of approved and investigational drugs were added using the Kalypsis pin tool. Wells treated with DMSO only for 100% viability and media only for 0% viability were used as controls.
3. The assay plates were covered and incubated for 48 hours in a 37C, 5% CO2 incubator with controlled humidity.
4. After 48 hours, CellTilter-GloTM luminescent substrate mix (Promega) reagent was added to the assay plate and plates we incubated for 5 min at room temperature.
5. Signal was measured as median relative luminescence units on a ViewLux (PerkinElmer) multiplate reader.
[1] Heske CM, Davis MI, Baumgart JT, Wilson K, Gormally MV, Chen L, Zhang X, Ceribelli M, Duveau DY, Guha R, Ferrer M, Arnaldez FI, Ji J, Tran HL, Zhang Y, Mendoza A, Helman LJ, Thomas CJ. Matrix Screen Identifies Synergistic Combination of PARP Inhibitors and Nicotinamide Phosphoribosyltransferase (NAMPT) Inhibitors in Ewing Sarcoma. Clin Cancer Res. 2017 Dec 1;23(23):7301-7311. doi: 10.1158/1078-0432.CCR-17-1121. Epub 2017 Sep 12. PMID: 28899971; PMCID: PMC6636827.
In general terms: In ATP-based viability assays light output follows the ATP content of the culture.
As for `CCN(C(=O)c1c(O)c2c(Cl)cccc2n(C)c1=O)c1ccccc1`, the “viability (% of control)” value was 106%. Turning to `CN[C@H](CC(C)C)C(=O)N[C@H]1C(=O)N[C@@H](CC(N)=O)C(=O)N[C@@H]2C(=O)N[C@H]3C(=O)N[C@H](C(=O)N[C@H](C(=O)O)c4cc(O)cc(O)c4-c4cc3ccc4O)[C@H](O)c3ccc(c(Cl)c3)Oc3cc2cc(c3O[C@@H]2O[C@H](CO)[C@@H](O)[C@H](O)[C@@H]2O[C@H]2C[C@](C)(N)[C@H](O)[C@H](C)O2)Oc2ccc(cc2Cl)[C@H]1O`, the Potency was 18.7 µM (active).

For `COc1cccc2c1C(=O)c1c(O)c3c(c(O)c1C2=O)C[C@@](O)(C(=O)CO)C[C@H]3O[C@H]1C[C@H](N)[C@H](O)[C@H](C)O1`, the Potency was 0.132 µM (active). Consider `CC(C)N1[N]C(=C2C=c3cc(O)ccc3=N2)c2c(N)ncnc21`, for which the Potency was 0.296 µM (active). Turning to `COc1cc([C@@H]2c3cc4c(cc3[C@@H](O[C@@H]3O[C@@H]5CO[C@@H](c6cccs6)O[C@@H]5[C@H](O)[C@@H]3O)[C@H]3COC(=O)[C@H]23)OCO4)cc(OC)c1O`, the Potency was 0.0469 µM (active). With `OCC(O)C(O)C(O)CO` (stereo not given), the “viability (% of control)” value is 99.2%.

Consider `CC(=O)O[C@]1(C(C)=O)CC[C@H]2[C@@H]3C=C(C)C4=CC(=O)CC[C@]4(C)[C@@H]3CC[C@@]21C`, for which the Potency was 4.18 µM (active).

Consider `Nc1ccn(C[C@@H](CO)OCP(=O)(O)O)c(=O)n1`, for which the “viability (% of control)” value is 129% [at 23.2 µM]. Turning to `O=C(C=CC#Cc1cccc(NS(=O)(=O)c2ccccc2)c1)NO`, the Potency was 5.26 µM (active). For `CCCCCCCCCCCCc1ccc(S(=O)(=O)Nc2nncs2)cc1`, the “viability (% of control)” value was 127%. Take `Cc1[nH]c(C=C2C(=O)Nc3ccccc32)c(C)c1CCC(=O)O`: the Potency is 0.372 µM (active). With `Cc1nc(NC(=O)N2CCC[C@@H]2C(N)=O)sc1-c1ccnc(C(C)(C)C(F)(F)F)c1`, the Potency was 1.87 µM (active). On to `CC1(C)O[C@@H]2C[C@H]3[C@@H]4CCC5=CC(=O)C=C[C@]5(C)[C@@H]4[C@@H](O)C[C@]3(C)[C@]2(C(=O)CO)O1`, for which the “viability (% of control)” value is 103%.

Take `CO[C@@H]1[C@@H](O)[C@H](O)[C@@H](n2c3c(Cl)cccc3c3c4c(c5c6cccc(Cl)c6[nH]c5c32)C(=O)NC4=O)O[C@@H]1CO`: the Potency was 0.0743 µM (active). Turning to `Cc1cc(O)c2c(c1)C(=O)c1cccc(O)c1C2=O`, the “viability (% of control)” value is 109%. For the molecule `CC(=O)ON=C1C(c2c(O)[nH]c3cc(Br)ccc23)=Nc2ccccc21`, the Potency was 1.32 µM (active).

Consider `C[N+](C)([O-])CCNc1ccc(NCC[N+](C)(C)[O-])c2c1C(=O)c1c(O)ccc(O)c1C2=O`, for which the Potency was 13.2 µM (active). As to `CCC[C@@H](C=O)NC(=O)[C@H](CC(C)C)NC(=O)[C@H](CC(C)C)NC(=O)OCc1ccccc1` (Cbz-Leu-Leu-[Nva]-aldehyde), the Potency was 0.264 µM (active). Regarding `CCOC(=O)C1=C(C)NC(=S)NC1c1cccc(O)c1` (stereo not given), the Potency was 0.0296 µM (active).

Regarding `O=C(O)c1ccc(Nc2ncc3c(n2)-c2ccc(Cl)cc2C(c2c(F)cccc2F)=NC3)cc1`, the Potency was 0.662 µM (active). On the same count and under the same terms, under `CN(CC(=O)N(Cc1ccc(C2CCCCC2)cc1)c1ccc(C(=O)O)c(O)c1)S(=O)(=O)c1c(F)c(F)c(F)c(F)c1F` stands 4.69 µM (active); under `COC(=O)[C@H](CCCN=C(N)N)NS(=O)(=O)c1ccc(C)cc1`, 11.8 µM (active).

`Cc1cnc(NC(=O)Nc2cc(Br)c(C)cc2OC[C@@H]2CNCCO2)cn1`: the Potency is 0.743 µM (active). For `C[C@@H]1[C@H](C)CC[C@]2(C(=O)O)CC[C@]3(C)C(=CC[C@@H]4[C@@]5(C)C[C@@H](O)[C@H](O)[C@@](C)(CO)[C@H]5CC[C@]43C)[C@@H]12`, the “viability (% of control)” value was 82.6%. On to `Nc1nc2c(c(=O)[nH]1)N(C=O)[C@H](CNc1ccc(C(=O)N[C@@H](CCC(=O)O)C(=O)O)cc1)CN2`, for which the “viability (% of control)” value is 114%.

As for `CC1=C(C(=O)Nc2cc3cn[nH]c3cc2F)C(c2ccc(Cl)cc2F)N=C(c2ccnc(Cl)c2)N1` (stereo not given), the Potency is 14.8 µM (active). As to `CC(C)(O)Cn1c(NC(=O)c2ccc(-c3cn[nH]c3)s2)nc2cc(CN3CCOCC3)ccc21`, the Potency was 1.87 µM (active). Take `O=C(CN1C(=O)C2(CCCC2)NC[C@H]1c1cc(F)cc(F)c1)Nc1ccc2c(c1)C[C@@]1(C2)C(=O)Nc2ncccc21`: the “viability (% of control)” value was 124%. Regarding `FC(F)c1nc2ccccc2n1-c1nc(N2CCOCC2)nc(N2CCOCC2)n1`, the Potency is 0.59 µM (active). On to `COc1cc([C@@H]2c3cc4c(cc3[C@H](O)[C@H]3COC(=O)[C@@H]23)OCO4)cc(OC)c1OC`, for which the Potency is 0.0833 µM (active). As for `CC(=CC(=O)Nc1ccccc1C(=O)O)c1ccc2ccccc2c1`, the Potency is 7.43 µM (active). On to `O=C(Nc1cc2cc[nH]c2cn1)c1ccccc1`, for which the Potency is 16.6 µM (active). With `NC(=O)N1CCC(CC(=O)N2CCC([C@H]3c4ncc(Br)cc4CCc4cc(Cl)cc(Br)c43)CC2)CC1`, the Potency was 16.6 µM (active). In the case of `C=Cc1c(C)c2cc3nc(cc4[nH]c(cc5nc(cc1[nH]2)C(C)=C5CCC(=O)O)c(CCC(=O)OC)c4C)[C@@]1(C)C3=CC=C(C(=O)OC)[C@H]1C(=O)OC`, the Potency is 0.0332 µM (active). Turning to `CCC(C=C[C@@H]1OC(=O)C=C[C@H]1C)=C[C@H](C)CC=CC(C)=C[C@@H](C)C(=O)[C@@H](C)[C@H](O)[C@@H](C)CC(C)=CC(=O)O`, the Potency is 0.0156 µM (active). With `C[C@H]1C[C@H]2[C@@H]3CCC4=CC(=O)C=C[C@]4(C)[C@@H]3C(=O)C[C@]2(C)[C@@]1(O)C(=O)CO`, the “viability (% of control)” value is 91.2%. As to `CC(C)C[C@H](NC(=O)[C@@H](NC(=O)c1cccc(-c2ccccc2)n1)[C@@H](C)O)B(O)O`, the Potency is 0.0132 µM (active).

Take `O=C(Nc1nnc(-c2ccco2)o1)c1cc(-c2ccccc2)nc2ccccc12`: the Potency was 4.18 µM (active). `Cc1c2oc3c(C)ccc(C(=O)NC4C(=O)NC(C(C)C)C(=O)N5CCCC5C(=O)N(C)CC(=O)N(C)C(C(C)C)C(=O)OC4C)c3nc-2c(C(=O)NC2C(=O)NC(C(C)C)C(=O)N3CCCC3C(=O)N(C)CC(=O)N(C)C(C(C)C)C(=O)OC2C)c(N)c1=O` (stereo not given) (I: TVP[Sar][NMeV] / II: TVP[Sar][NMeV]; ester I:1-I:C, II:1-II:C; linker I:N-II:N via Actinocin(9to1); configuration not given here): the “viability (% of control)” value is 1.66%.

On to `COc1cc(CCc2cc(NC(=O)c3ccc(N4C[C@@H](C)N[C@@H](C)C4)cc3)n[nH]2)cc(OC)c1`, for which the Potency was 8.33 µM (active).

These data come from PubChem BioAssay (NCATS).
